From PubChem BioAssay (Tox21)
Results filed as inconclusive are left out. Unmarked numbers belong to inactive results. The call rests on the fitted dose curve; in most records, active means well fitted cell-killing curve with a large enough effect in the repeat runs; inconclusive means weak or mixed curves, or effect the other way; inactive means flat fitted curve, though single readings scatter.

experiment: qHTS assay to identify small molecule agonists of the TGF-beta/Smad signaling pathway - cell viability counter screen (AID 1346829); conditions: SBE-bla HEK293T viability, CellTiter-Glo luminescence, 5 h; series mostly up to 76.8 µM; activity change, negative = cytotoxicity: at the top concentration; further: top concentration of the series differs between compounds; nearly all actives have a fitted effect of over 45% in size
Source text: National Center for Advancing Translational Sciences [NCATS]
NIH Chemical Genomics Center [NCGC]
U.S. Environmental Protection Agency [EPA]
National Institutes of Environmental Health Sciences [NIEHS]
National Toxicology Program [NTP]
U.S. Food and Drug Administration [FDA]
Transforming growth factor beta (TGF-beta) superfamily consists of a large number of structurally related dimeric proteins that act as hormones or local mediators in regulating a wide range of biological functions. This superfamily includes TGF-betas themselves, the bone morphogenetic proteins (BMPs) and the activins. These ligands induce oligomerization of serine/threonine receptor kinases and phosphorylate the cytoplasmic signaling molecules of Smad protein family. CellSensor SBE-bla HEK 293T cell line (Life Technologies, Carlsbad, CA), responsive to TGF-beta was used to screen Tox21 10K compound library for identification of agonists/antagonists of the Smad signaling pathway. This cell line contains a beta-lactamase reporter gene under control of the Smad binding element (SBE) stably integrated into HEK 293T cells. Also cytotoxicity of the compounds was tested in parallel by measuring the cell viability using CellTiter-Glo assay system in the same wells.
Tox21 Assay Protocol Summary:
SBE-bla HEK 293T cells were dispensed at 4,000/well in 6 uL of assay medium into black wall/clear-bottom 1536-well plates using a Multidrop Combi (ThermoFisher Scientific, Waltham, MA) dispenser. After the assay plates were incubated at 37 C and 5% CO2 for an overnight, 23 nL of compounds dissolved in DMSO, positive controls or DMSO only was transferred to the assay plate by a Pintool station (Kalypsys, San Diego, CA). The assay plates were incubated at 37 C and 5% CO2 for 5 hr. One uL of LiveBLAzer B/G FRET substrate (Life Technologies) was added using a Flying Reagent Dispenser (FRD, Aurora Discovery, San Diego, CA) and the plates were incubated at room temperature for 2 hr. Fluorescence intensity (405 nm excitation, 460 nm and 530 nm emissions) was measured using an Envision plate reader (PerkinElmer, Shelton, CT). For cytotoxicity read, 4 uL of CellTiter-Glo reagent (Promega Corporation, Madison, WI) was added to each well of the assay plates using FRD. After 30min incubation at room temperature, the luminescence intensity was measured using ViewLux plate reader (PerkinElmer).
On the % scale 0 is the no-effect control and ±100 the full control effect.

SMILES	activity change, negative = cytotoxicity
COc1ccc(S(=O)(=O)N2C(=O)[C@@](c3ccccc3OC)(N3C[C@H](O)C[C@H]3C(=O)N(C)C)c3cc(Cl)ccc32)c(OC)c1	-6.4%
O=C1CCCCCCCCCCCC(=O)OCCO1	-8%
O=C(O)c1nc(Cl)c(Cl)c(Cl)c1Cl	0.919%
CC1=CC[C@H](C(C)C)C=C1	-1.3%
CO[C@@H]1[C@H](OC(=O)/C=C/C=C/C=C/C=C/C(=O)O)CC[C@]2(CO2)[C@H]1[C@@]1(C)O[C@@H]1CC=C(C)C	-8.11%
COc1cc2c(cc1OC)C(C(C(=O)N(CCc1ccc(OC)c(OC)c1OC)CCc1ccc(OC)c(OC)c1OC)c1ccccc1)=NCC2 (stereo not given)	-0.858% [at 35.3 µM]
CCOC(=O)C(O)c1ccccc1 (stereo not given)	-12.6% [at 35.3 µM]
CC(C)(CO)[N+](=O)[O-]	5.82%
CC(C)(O)c1ccc(CNC(=O)c2cccnc2Oc2ccc(F)cc2)cc1	17.8%
Nc1ncn([C@H]2C[C@H](O)[C@@H](CO)O2)c(=O)n1	3.45% [at 35.3 µM]
CCCCC(CC)COC(=O)COc1ccc(Cl)cc1Cl (stereo not given)	-3.53%
O=C(NCC1CN(c2ccc(N3CCOCC3=O)cc2)C(=O)O1)c1ccc(Cl)s1 (stereo not given)	1.1% [at 35.3 µM]
O=C(OCCCCCCOC(=O)c1ccccc1)c1ccccc1	11.6%
Nc1cccc([N+](=O)[O-])c1	4.7%
C=CC1CC2C=CC1C2 (stereo not given)	0.399%
c1ccc(CNCCNCc2ccccc2)cc1	-12.9% [at 35.3 µM]
CCCCC(CC)CN1C(=O)C2C3C=CC(C3)C2C1=O (stereo not given)	3.87%
CC(C)(C)OCC1CO1 (stereo not given)	4.57%
Cc1oc2c(NC(=O)c3c(Cl)cccc3Cl)cccc2c1C(C)(C)O	2.27%
CNC(=O)CN(CCN(CCN(CC(=O)[O-])CC(=O)NC)CC(=O)[O-])CC(=O)[O-].O.[Gd+3]	-26.4% [at 35.3 µM]

SMILES	activity change, negative = cytotoxicity
Nc1ccc(S(=O)(=O)Nc2ccccc2)cc1	0.082% [at 35.3 µM]
O=C1CCC(=O)O1	2.38%
CN(C)CCN(Cc1ccccc1)c1ccccn1	1.8% [at 35.3 µM]
O=C1C(O)=C(O)C(=O)C(O)=C1O	11.4% [at 35.3 µM]
CCOc1ccc(N)c([N+](=O)[O-])c1	1.39%
CCO[C@H](Cc1ccc(OCCc2ccc(OS(C)(=O)=O)cc2)cc1)C(=O)O	-1.51% [at 35.3 µM]
CN1Cc2cc(C(=O)N3CCC(C4CCNCC4)CC3)ccc2NC(CC(=O)O)C1=O (stereo not given)	20% [at 35.3 µM]
OCCNCc1ccccc1	15.8%
C=CC(=O)OCCOCCOC(=O)C=C	22.1%
CCN(CC)c1ccc2c(-c3ccccc3C(=O)O)c3ccc(=[N+](CC)CC)cc-3oc2c1	3.31%
Nc1c(CC(=O)O)cccc1C(=O)c1ccc(Br)cc1	-1.52% [at 35.3 µM]
C=CC(=O)OCCOc1ccccc1	4.12%
O=[N+]([O-])c1cccc(S(=O)(=O)O)c1	-0.774%
OCCN1CCN(CCCN2c3ccccc3C=Cc3ccccc32)CC1	4.96% [at 35.3 µM]
CCCCc1ncc(/C=C(\Cc2cccs2)C(=O)O)n1Cc1ccc(C(=O)O)cc1	-2.11% [at 35.3 µM]
c1ccc(-c2ccccn2)nc1	-17.6%
CCCCCCc1ccc(-c2ccc(C#N)cc2)cc1	-21%
C[N+](C)(C)CCOC(=O)CCC(=O)OCC[N+](C)(C)C	1.27% [at 35.3 µM]
C=C1[C@H]2CC[C@@H]3[C@H]2C(C)(C)CCC[C@]13C	0.041%
Cc1ncc(CO)c(C=O)c1O	5.79% [at 35.3 µM]
